# The supplement of paper PMC9942566
# Counter-ions that a name gives are not always drawn. ± gives the standard deviation of the averaged measurements.
# System: Serratia marcescens K904 PosmB-luxCDABE reporter (pMQ747)
# Experiment: PosmB-lux reporter fold induction (RLU/OD600 relative to no-compound control), highest over Biolog concentrations; higher = stronger reporter activation
# Settings: Biolog plate: PM11; well positions: C1-4; ΔrcsB mutant CMS5177; 4 h
# Method: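 Serratia marcescens K904 (wild type) or its isogenic ΔrcsB mutant, carrying the Rcs-dependent PosmB-luxCDABE reporter plasmid pMQ747, was grown in LB at OD600 0.1 in Biolog Phenotype MicroArray plates PM11-20 for 4 h at 30-32°C. Each compound is present at 3-4 proprietary concentrations (not stated); per the Fig. S1 legend the value given is the highest fold over those wells. Three independent trials.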
row,SMILES,PosmB-lux reporter fold induction
1,Cc1c(N)nc([C@H](CC(N)=O)NC[C@H](N)C(N)=O)nc1C(=O)N[C@H](C(=O)N[C@H](C)[C@@H](O)[C@H](C)C(=O)N[C@H](C(=O)NCCc1nc(-c2nc(C(=O)NCCC[S+](C)C)cs2)cs1)[C@@H](C)O)[C@@H](OC1OC(CO)C(O)C(O)C1OC1OC(CO)C(O)C(OC(N)=O)C1O)c1cnc[nH]1 (stereo not given in full) [Bleomycin],0.988 ± 0.1

# Same assay, conditions: Biolog plate: PM11; well positions: G9-12; ΔrcsB mutant CMS5177; 4 h
row,SMILES,PosmB-lux reporter fold induction
1,O=[Te]([O-])[O-].[K+].[K+] [Potassium tellurite],1.14 ± 0.19

# Same assay, conditions: Biolog plate: PM13; well positions: A9-12; ΔrcsB mutant CMS5177; 4 h
row,SMILES,PosmB-lux reporter fold induction
1,[Cl][Ni][Cl] [Nickel chloride],1.06 ± 0.2

# Same assay, conditions: Biolog plate: PM13; well positions: B9-12; ΔrcsB mutant CMS5177; 4 h
row,SMILES,PosmB-lux reporter fold induction
1,CCn1cc(C(=O)O)c(=O)c2cc3c(cc21)OCO3 [Oxolinic acid],4.3 ± 0.48

# Same assay, conditions: Biolog plate: PM13; well positions: C9-12; ΔrcsB mutant CMS5177; 4 h
row,SMILES,PosmB-lux reporter fold induction
1,[K+].[K+].[O]=[Cr](=[O])([O-])[O-] [Potassium chromate],1.87 ± 0.86

# Same assay, conditions: Biolog plate: PM13; well positions: E5-8; ΔrcsB mutant CMS5177; 4 h
row,SMILES,PosmB-lux reporter fold induction
1,CN[C@@H]1[C@@H](O)[C@@H](O[C@@H]2[C@@H](O)[C@H](O[C@H]3O[C@H]([C@@H](C)O)[C@@H](O)[C@H](O)[C@H]3N)[C@@H](N)C[C@H]2N)OC[C@]1(C)O [Geneticin (G418)],1.34 ± 0.41

# Same assay, conditions: Biolog plate: PM14; well positions: B5-8; ΔrcsB mutant CMS5177; 4 h
row,SMILES,PosmB-lux reporter fold induction
1,CCCCc1ccc(C(=O)O)nc1 [Fusaric acid],1 ± 0.025

# Same assay, conditions: Biolog plate: PM14; well positions: B9-12; ΔrcsB mutant CMS5177; 4 h
row,SMILES,PosmB-lux reporter fold induction
1,O=[As]([O-])([O-])[O-].[Na+].[Na+].[Na+] [Sodium arsenate],0.724 ± 0.054

# Same assay, conditions: Biolog plate: PM14; well positions: C9-12; ΔrcsB mutant CMS5177; 4 h
row,SMILES,PosmB-lux reporter fold induction
1,N#CO [Sodium cyanate],1.38 ± 0.44

# Same assay, conditions: Biolog plate: PM14; well positions: D1-4; ΔrcsB mutant CMS5177; 4 h
row,SMILES,PosmB-lux reporter fold induction
1,[Cl][Cd][Cl] [Cadmium chloride],0.871 ± 0.061

# Same assay, conditions: Biolog plate: PM14; well positions: D9-12; ΔrcsB mutant CMS5177; 4 h
row,SMILES,PosmB-lux reporter fold induction
1,[Na+].[Na+].[O]=[Cr](=[O])([O-])[O][Cr](=[O])(=[O])[O-] [Sodium dichromate],1.03 ± 0.33

# Same assay, conditions: Biolog plate: PM14; well positions: G9-12; ΔrcsB mutant CMS5177; 4 h
row,SMILES,PosmB-lux reporter fold induction
1,O=[N+]([O-])[O-].[Na+] [Sodium nitrate],2.32 ± 0.21

# Same assay, conditions: Biolog plate: PM15; well positions: E9-12; ΔrcsB mutant CMS5177; 4 h
row,SMILES,PosmB-lux reporter fold induction
1,C[n+]1ccc(-c2cc[n+](C)cc2)cc1 [Methyl viologen],1.89 ± 0.16

# Same assay, conditions: Biolog plate: PM15; well positions: G5-8; ΔrcsB mutant CMS5177; 4 h
row,SMILES,PosmB-lux reporter fold induction
1,[N-]=[N+]=[N-] [Sodium azide],1.5 ± 0.15

# Same assay, conditions: Biolog plate: PM15; well positions: H1-4; ΔrcsB mutant CMS5177; 4 h
row,SMILES,PosmB-lux reporter fold induction
1,O=[N+]([O-])c1ncc[nH]1 [2-Nitroimidazole],1.51 ± 0.7

# Same assay, conditions: Biolog plate: PM16; well positions: C1-4; ΔrcsB mutant CMS5177; 4 h
row,SMILES,PosmB-lux reporter fold induction
1,CN(C)S(=O)(=O)N(SC(F)(Cl)Cl)c1ccccc1 [dichlofluanid],2.54 ± 1.7

# Same assay, conditions: Biolog plate: PM16; well positions: C9-12; ΔrcsB mutant CMS5177; 4 h
row,SMILES,PosmB-lux reporter fold induction
1,CCCCCCCCCCCCCCCC[n+]1ccccc1 [cetylpyridinium],1.77 ± 0.53

# Same assay, conditions: Biolog plate: PM16; well positions: D1-4; ΔrcsB mutant CMS5177; 4 h
row,SMILES,PosmB-lux reporter fold induction
1,"O=[N+]([O-])c1ccc(Cl)c([N+](=O)[O-])c1 [1-chloro-2,4-dinitrobenzene]",1.75 ± 0.99

# Same assay, conditions: Biolog plate: PM16; well positions: F1-4; ΔrcsB mutant CMS5177; 4 h
row,SMILES,PosmB-lux reporter fold induction
1,O=[Te]([O-])[O-].[K+].[K+] [potassium tellurite],1.28 ± 0.43

# Same assay, conditions: Biolog plate: PM16; well positions: F5-8; ΔrcsB mutant CMS5177; 4 h
row,SMILES,PosmB-lux reporter fold induction
1,O=[Se]([O-])[O-].[Na+].[Na+] [sodium selenite],1.25 ± 0.21

# Same assay, conditions: Biolog plate: PM17; well positions: A5-8; ΔrcsB mutant CMS5177; 4 h
row,SMILES,PosmB-lux reporter fold induction
1,NC(CCl)C(=O)O [b-chloro-L-alanine hydrochloride],1.04 ± 0.15

# Same assay, conditions: Biolog plate: PM17; well positions: B5-8; ΔrcsB mutant CMS5177; 4 h
row,SMILES,PosmB-lux reporter fold induction
1,CNC1CC(N)C(O)C(OC2OC(CO)C(O)C3OC4(OC(C(N)CO)C(O)C(O)C4O)OC23)C1O (stereo not given) [hygromycin B],1.37 ± 0.19

# Same assay, conditions: Biolog plate: PM17; well positions: C1-4; ΔrcsB mutant CMS5177; 4 h
row,SMILES,PosmB-lux reporter fold induction
1,Nc1ccncc1 [4-aminopyridine],1.95 ± 1.4

# Same assay, conditions: Biolog plate: PM17; well positions: D1-4; ΔrcsB mutant CMS5177; 4 h
row,SMILES,PosmB-lux reporter fold induction
1,CC1=C(C(=O)Nc2ccccc2)S(=O)(=O)CCO1 [oxycarboxin],1.01 ± 0.57

# Same assay, conditions: Biolog plate: PM17; well positions: D5-8; ΔrcsB mutant CMS5177; 4 h
row,SMILES,PosmB-lux reporter fold induction
1,"Nc1ncn[nH]1 [3-amino-1,2,4-triazole]",5.84 ± 4.5

# Same assay, conditions: Biolog plate: PM17; well positions: G1-4; ΔrcsB mutant CMS5177; 4 h
row,SMILES,PosmB-lux reporter fold induction
1,O=C(O)CCCc1ccc(N(CCCl)CCCl)cc1 [chlorambucil],1.28 ± 0.21

# Same assay, conditions: Biolog plate: PM18; well positions: C9-12; ΔrcsB mutant CMS5177; 4 h
row,SMILES,PosmB-lux reporter fold induction
1,Oc1c(Cl)c(Cl)c(Cl)c(Cl)c1Cl [pentachloro-phenol],0.784 ± 0.046

# Same assay, conditions: Biolog plate: PM18; well positions: E5-8; ΔrcsB mutant CMS5177; 4 h
row,SMILES,PosmB-lux reporter fold induction
1,[O-][I+3]([O-])([O-])O [sodium m-periodate],1.04 ± 0.24

# Same assay, conditions: Biolog plate: PM18; well positions: E9-12; ΔrcsB mutant CMS5177; 4 h
row,SMILES,PosmB-lux reporter fold induction
1,[Cl][Sb]([Cl])[Cl] [antimony (III) chloride],0.481 ± 0.06

# Same assay, conditions: Biolog plate: PM18; well positions: F1-4; ΔrcsB mutant CMS5177; 4 h
row,SMILES,PosmB-lux reporter fold induction
1,NNC(N)=O [semicarbazide],3.86 ± 1.5

# Same assay, conditions: Biolog plate: PM18; well positions: G1-4; ΔrcsB mutant CMS5177; 4 h
row,SMILES,PosmB-lux reporter fold induction
1,Oc1cc(Cl)ccc1Oc1ccc(Cl)cc1Cl [triclosan],1.05 ± 0.51

# Same assay, conditions: Biolog plate: PM18; well positions: H5-8; ΔrcsB mutant CMS5177; 4 h
row,SMILES,PosmB-lux reporter fold induction
1,Oc1ccccc1-c1ccccc1 [2-phenylphenol],1.22 ± 0.42

# Same assay, conditions: Biolog plate: PM18; well positions: H9-12; ΔrcsB mutant CMS5177; 4 h
row,SMILES,PosmB-lux reporter fold induction
1,CC1=CC(=O)c2c(O)cccc2C1=O [plumbagin],1.11 ± 0.53

# Same assay, conditions: Biolog plate: PM20; well positions: C5-8; ΔrcsB mutant CMS5177; 4 h
row,SMILES,PosmB-lux reporter fold induction
1,CN1[C@@H]2CC[C@H]1C[C@@H](OC(=O)C(CO)c1ccccc1)C2 (stereo not given in full) [atropine],1.49 ± 0.44

# Same assay, conditions: Biolog plate: PM20; well positions: E5-8; ΔrcsB mutant CMS5177; 4 h
row,SMILES,PosmB-lux reporter fold induction
1,CCCCCCCCCCCCNC(=N)N [dodine],1.31 ± 0.24

# Same assay, conditions: Biolog plate: PM20; well positions: F1-4; ΔrcsB mutant CMS5177; 4 h
row,SMILES,PosmB-lux reporter fold induction
1,O=c1cc(O)c2ccccc2o1 [4-hydroxyl-coumarin],1.62 ± 0.32

# Same assay, conditions: Biolog plate: PM20; well positions: G1-4; ΔrcsB mutant CMS5177; 4 h
row,SMILES,PosmB-lux reporter fold induction
1,O=C1C2CC=CCC2C(=O)N1SC(Cl)(Cl)Cl (stereo not given) [captan],1.72 ± 0.34

# Same assay, conditions: Biolog plate: PM20; well positions: G9-12; ΔrcsB mutant CMS5177; 4 h
row,SMILES,PosmB-lux reporter fold induction
1,Oc1cccc2cccnc12 [8-hydroxy-quinoline],1.84 ± 0.48

# Same assay, conditions: Biolog plate: PM20; well positions: H1-4; ΔrcsB mutant CMS5177; 4 h
row,SMILES,PosmB-lux reporter fold induction
1,O=C1C=C2C(=CCOC2O)O1 (stereo not given) [patulin],2.24 ± 1.1

# Same assay, conditions: Biolog plate: PM20; well positions: H5-8; ΔrcsB mutant CMS5177; 4 h
row,SMILES,PosmB-lux reporter fold induction
1,Cc1ccc(N(SC(F)(Cl)Cl)S(=O)(=O)N(C)C)cc1 [tolylfluanid],1.7 ± 0.64
